Rows were chosen to be rich in hits. Some 12% of all compounds tested hit in one or more screens of this group.
G9a inh – G9a (human) methyltransferase inhibition | Q96KQ7 | G9a H3K9 monomethylation, AlphaScreen, 2 h | Potency, µM (series often up to 102 µM), for the others: at the top dose activity, negative = inhibition, usual class: inhibitors | actives 8.8% (n = 350,000); also: % is scaled to controls: 0 for no effect and ±100 for the full control effect; nearly all actives have a fitted effect of over 75% in size
Target sequence (Q96KQ7 913-1193 limits assumed): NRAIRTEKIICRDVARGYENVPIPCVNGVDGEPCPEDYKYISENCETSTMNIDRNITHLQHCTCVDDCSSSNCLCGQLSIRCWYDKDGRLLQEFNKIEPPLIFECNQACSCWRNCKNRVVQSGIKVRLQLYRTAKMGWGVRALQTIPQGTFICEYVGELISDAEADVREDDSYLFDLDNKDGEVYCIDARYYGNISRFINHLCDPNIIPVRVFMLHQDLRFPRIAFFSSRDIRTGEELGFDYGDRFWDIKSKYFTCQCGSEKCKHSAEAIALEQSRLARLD
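AlphaScreen detection with an anti-monomethyl H3K9 antibody quantified product after a 2 h room-temperature reaction containing 500 nM biotinylated H3K9 peptide, 20 µM SAM and 20 nM enzyme, which had been preincubated 15 min with compound.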
L3MBTL1 inh – inhibitors of human L3MBTL1; AlphaScreen L3MBTL1–H3K9me1 peptide binding; Potency, µM (top dose mostly 57.1 µM), for inactives: at the highest dose activity, negative = inhibition, actives largely listed as inhibitors; actives 0.66% (n = 230,000); Q9Y468; also: % is scaled to controls: 0 for no effect and ±100 for the full control effect; nearly all actives have a fitted effect of over 60% in size
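L3MBTL1 50 nM + b-AHA-H3(1-15)K9me1 75 nM, 30 min RT; compound added, 30 min RT; streptavidin donor/Ni-chelate acceptor beads 10 ug/mL each final, 30 min RT dark; AlphaScreen read.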
JMJD2A Tudor inh – JMJD2A Tudor domain (human) inhibition; AID 504339; O75164; Potency, µM (series often up to 114 µM), for the others: top-dose activity change, negative = inhibition, actives largely listed as inhibitors; actives 4.4% (n = 390,000); AlphaScreen JMJD2A-Tudor / H3K4me3 peptide binding; also: % is scaled to controls: 0 for no effect and ±100 for the full control effect; nearly all actives have a fitted effect of over 50% in size
BAZ2B block – BAZ2B (human) inhibition | Potency, µM (top dose mostly 114 µM), for the others: at the highest dose activity change, negative = inhibition, hits mostly inhibitors | Q9UIF8 | AlphaScreen BAZ2B-H3K14Ac peptide displacement | actives 4.4% (n = 360,000); also: % is scaled to controls: 0 for no effect and ±100 for the full control effect; nearly all actives have a fitted effect of over 60% in size
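In this displacement format the biotinylated H3(5-23) peptide acetylated at Lys14 serves as ligand at 50 nM, with BAZ2B at 50 nM in PBS pH 7.4 containing 0.01% Tween-20. Donor and acceptor beads are 10 ug/mL final.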
HP1b binding inh – inhibitors of HP1-beta chromodomain binding to methylated histone tails; P83916; AlphaScreen HP1-beta / biotin-H3K9me3 peptide binding; Potency, µM (series often up to 114 µM), for the others: at the top dose activity change, negative = inhibition, actives largely listed as inhibitors; actives 0.56% (n = 390,000); also: nearly all actives have a fitted effect of over 70% in size
Target sequence (P83916 whole entry, looked up): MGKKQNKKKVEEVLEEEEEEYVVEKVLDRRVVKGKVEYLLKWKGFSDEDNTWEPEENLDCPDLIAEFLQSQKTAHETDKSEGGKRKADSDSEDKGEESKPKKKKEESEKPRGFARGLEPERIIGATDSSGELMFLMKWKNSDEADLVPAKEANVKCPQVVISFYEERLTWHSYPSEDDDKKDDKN
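HP1-beta protein (50 nM final) preincubated 30 min at room temperature with biotinylated H3(1-18)K9me3 peptide (50 nM) in PBS pH 7.4, 0.01% Tween-20, then compound added for 30 min. AlphaScreen streptavidin donor/nickel chelate acceptor beads (10 ug/mL final), 30 min dark, luminescence read.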
Sfp PPTase inh – inhibitors of Bacillus subtilis Sfp phosphopantetheinyl transferase. Q9F4F7. Biochemical Sfp PPTase activity, qHTS. Potency, µM, for inactives: largest response in the series, negative = inhibition, actives largely listed as inhibitors. actives 3.5% (n = 310,000). AID 1490;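 also: the enzyme is Sfp with the accession as filed and its product quenches rhodamine fluorescence; 0% = enzyme reaction without inhibitor and -100% = no enzyme wells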
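Reaction rates are the 30-min fluorescence difference (ex 525, em 598 nm) in wells containing 15 nM Sfp, 5 uM rhodamine-CoA and 12.5 uM BHQ-2-YbbR at pH 7.6 with 10 mM MgCl2.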
An asterisk follows results filed as active; ? = inconclusive; nt = not tested or not shown; [ ] = another dose, or the depositor's remark. Calls follow the shape of the dose curve; as a rule, active = well fitted curve in the direction sought with a large enough effect; inconclusive = small, poorly fitted or top-dose-only effect, or another doubt; inactive = no such curve, though single readings can be large; an effect the other way counts as inactive or inconclusive. Potency is read from the fitted curve at half-maximal effect.

SMILES | G9a inh | L3MBTL1 inh | JMJD2A Tudor inh | BAZ2B block | HP1b binding inh | Sfp PPTase inh
CC1=C(C)C(=O)C(C(CCCCCC(=O)O)c2ccccc2)=C(C)C1=O (stereo not drawn) | -23%[12.7 µM] | nt | nt | nt | nt | 2%
O=C1CCC(=O)N1OCCCOc1ccc(Br)cc1Cl | -13%[59 µM] | 4% | 10% | 0% | 69% | 4%
c1ccc2scnc2c1 | nt | nt | -20% | nt | 11% | nt
CC(C)c1cc(=O)n2[nH]c(N)nc2n1 | 79µM* | 2% | -46% | -27% | 3% | 79µM*
O=C(CSc1ccc2nnc(-c3cccnc3)n2n1)N1CCc2ccccc21 | ? | 2% | nt | -2% | nt | 21%
O=c1cc(-c2ccccc2)n(S(=O)(=O)c2ccc3ccccc3c2)o1 | nt | nt | 45µM* | nt | -19% | nt
CCOc1cc(C(=O)NCc2ccc(-c3nc4ccccc4o3)cc2)cc(OCC)c1OCC | 28µM* | -6% | -3% | 1% | 14% | 1%
O=C(COC(=O)c1ccccn1)NC1CCCCC1 | nt | -3% | -7% | -25% | 25% | 11%
CN1CCN(c2nc(-c3ccc(N(C)C)cc3)nc3ccccc23)CC1 | nt | nt | nt | nt | nt | 50µM*
CCc1ccc(NC(=O)C(=O)NCC(c2cccnc2)N2CCN(C)CC2)cc1 (stereo not drawn) | 16µM* | nt | 56µM* | 45µM* | 17% | nt
CC(=O)Oc1ccc2ccc3ccc(C(C)=O)cc3c2c1 | nt | nt | -6% | nt | 3% | nt
CCC(=O)NC(c1ccc(OC)cc1)c1cc(Cl)c2cccnc2c1O (stereo not drawn) | -1% | 4% | -15% | -5% | 46% | 5%
O=C(CCCSc1nc2ccccc2s1)NCc1ccco1 | 79µM* | -3% | -11% | -1% | 0% | -8%
CS(=O)(=O)c1ccc(Cl)c(NC(=O)CN2C(=O)C3CCCCC3C2=O)c1 (stereo not drawn) | 10%[2.33 µM] | 25% | 1% | -8% | 21% | nt
Cc1ccc(C(c2nnnn2C2CCCCC2)N(C)C2CCCCC2)cc1 (stereo not drawn) | 1.8µM* | nt | 9% | 4% | 19% | 0%
O=C(NC(=S)Nc1ccc(C(F)(F)F)cc1)c1csnn1 | ? | 2% | -3% | ? | 46% | 10%
CCOc1ccc(S(=O)(=O)N2CCC(C(=O)OC(C)C(=O)N3CCOCC3)CC2)cc1 (stereo not drawn) | -3% | 8% | -8% | -5% | 26% | nt
Cc1cccc(C)c1-n1c(C)nn(-c2ncc(C(F)(F)F)cc2Cl)c1=O | -10% | 0%[11.4 µM] | 9% | -17% | 22% | 7%
O=C(Cc1cccc2ccccc12)Nc1ccc(Br)cc1C(=O)O | ? | -4% | 0% | -1% | 27% | -20%
O=C(CSc1nnc(SCc2ccc(Cl)cc2)s1)N/N=C/c1c[nH]c2ccccc12 | ? | -15% | 89µM* | 35µM* | 6% | -23%
CC(C)(C)OC(=O)N1CCC(c2c(C(=O)NCCc3ccccc3)cnn2-c2ccc(F)cc2)CC1 | ? | nt | -8% | 1%[57.1 µM] | 20% | nt
O=C(O)/C=C/C(=O)Nc1ccc(OCc2ccccc2)cc1 | 56µM* | nt | -18% | -28% | 51% | 7%
Nc1ccc(S(=O)(=O)N2CCCN(S(=O)(=O)c3ccc4c(c3)OCCO4)CC2)cc1 | nt | nt | 89µM* | nt | nt | nt
Cc1ccc(C(=O)N/N=C/c2cc(Br)ccc2O)cn1 | 67%[0.501 µM] | -3%[2.29 µM] | 56µM* | 7.9µM* | 12% | 18%
CC(C)(C)C(=O)NCCc1nc2ccccc2n1CC(=O)c1ccc(Cl)cc1 | ? | 19% | -15% | -2% | 37% | -5%
SMILES | G9a inh | L3MBTL1 inh | JMJD2A Tudor inh | BAZ2B block | HP1b binding inh | Sfp PPTase inh
Cc1ccc(S(=O)(=O)/N=C2/NC(=O)/C(=C/c3ccccc3)S2)cc1 | 50µM* | -8% | -19% | ? | 10% | 9%
CC(=O)c1ccc(C(=O)N2CCc3c([nH]c4ccccc34)C2c2ccccn2)s1 (stereo not drawn) | ? | ? | ? | 35µM* | 3% | 2%
c1ccc2sc(N3CCN(Cc4nnnn4CC4CCCO4)CC3)nc2c1 (stereo not drawn) | 28µM* | 1% | -12% | nt | 26% | -7%
COc1ccccc1CCCNC(=O)C1CCC(=O)N(Cc2ccccc2F)C1 (stereo not drawn) | 0% | nt | -4% | 0% | 37% | 14%
COc1ccc(NC(C)C(=O)Nc2cccc(S(=O)(=O)N3CCOCC3)c2)cc1OC (stereo not drawn) | nt | -9% | -27% | nt | 7% | nt
CC[C@@]1(c2ccccc2)NC(=O)N(C)C1=O | 16%[59 µM] | nt | nt | nt | nt | 15%
Cn1c(SCc2ccc(Br)cc2)nnc1-c1cccs1 | ? | -1% | -5% | nt | 12% | 15%
CCOCCn1c(N2CCCC2)nc2c1c(=O)n(C)c(=O)n2C | 71µM* | 0% | -8% | 4% | 35% | 37%
CCOC(=O)c1c(-c2ccccc2)csc1NC(=O)c1cc(-c2ccc(F)cc2)on1 | 4µM* | nt | 1% | -10% | -15% | nt
COc1ccc(Nc2nc(N3CCCCC3)c3ccccc3n2)cc1 | ? | -16% | ? | ? | -4% | 50µM*
Cc1ccc(C)c(NC(=O)CSc2nc(=O)n(Cc3ccccn3)c3c2CCC3)c1 | -1%[59 µM] | nt | 2% | 7% | 29% | nt
CCOc1ccc(OCC)c(NC(=O)c2cc(S(=O)(=O)N3CCc4ccccc43)cn2C)c1 | 2%[59 µM] | nt | -8% | 1% | 32% | nt
CCOc1ccccc1NC(=O)C(NCC1(N2CCCCC2)CCCCC1)c1ccccc1 (stereo not drawn) | -6% | nt | 79µM* | 79µM* | -9% | ?
CCN1CCN(C(=S)c2ccc(OCC(=O)Nc3ccc(OC)cc3)cc2)CC1 | nt | nt | -12% | nt | 12% | nt
COc1ccccc1/C(C)=N/NC(=O)c1nnn(-c2nonc2N)c1C(C)C | 16% | nt | 20µM* | -5% | 15% | 7%
Cc1c(C(=O)c2ccc(F)cc2)c2ccccn2c1CCc1ccccn1 | 45µM* | -13% | -30% | -39% | 8% | -27%
OC(CNCc1ccccc1)COCc1ccc(Cl)cc1 (stereo not drawn) | 10µM* | -10% | -17%[57.1 µM] | 50µM* | 35% | -19%
Cc1ccccc1N(CC(=O)N/N=C/c1cc(C)n(-c2ccccc2C)c1C)S(C)(=O)=O | 10µM* | nt | ? | ? | -3% | 15%
Cc1cccc(N(C)C(=O)CCS(=O)(=O)c2cc3c(cc2Cl)NC(=O)CO3)c1 | ? | 1% | -12% | 5% | 29% | -14%

From PubChem
